Assay results: PubChem BioAssay AID504333 (National Center for Advancing Translational Sciences (NCATS), 2011)
Where “and” joins values, the source holds several entries; their conditions need not be identical. Equal entries are not always repeated. In all, about 360,000 compounds went through this assay and about 16,000 (4.4%) were called active. Roughly 9% stayed inconclusive and do not appear here. Calls come from the whole dose curve; as a rule, active = well fitted inhibition curve with a large enough effect; inconclusive = small, poorly fitted or top-dose-only effect; inactive = no such curve, though single readings can be large or run the other way. What follows is part of a selection rich in actives, with near analogues and random picks from the rest.

Biological target: Bromodomain adjacent to zinc finger domain protein 2B (Homo sapiens) (UniProt Q9UIF8)
Sequence (Q9UIF8 whole entry, looked up, the tested form may be a part): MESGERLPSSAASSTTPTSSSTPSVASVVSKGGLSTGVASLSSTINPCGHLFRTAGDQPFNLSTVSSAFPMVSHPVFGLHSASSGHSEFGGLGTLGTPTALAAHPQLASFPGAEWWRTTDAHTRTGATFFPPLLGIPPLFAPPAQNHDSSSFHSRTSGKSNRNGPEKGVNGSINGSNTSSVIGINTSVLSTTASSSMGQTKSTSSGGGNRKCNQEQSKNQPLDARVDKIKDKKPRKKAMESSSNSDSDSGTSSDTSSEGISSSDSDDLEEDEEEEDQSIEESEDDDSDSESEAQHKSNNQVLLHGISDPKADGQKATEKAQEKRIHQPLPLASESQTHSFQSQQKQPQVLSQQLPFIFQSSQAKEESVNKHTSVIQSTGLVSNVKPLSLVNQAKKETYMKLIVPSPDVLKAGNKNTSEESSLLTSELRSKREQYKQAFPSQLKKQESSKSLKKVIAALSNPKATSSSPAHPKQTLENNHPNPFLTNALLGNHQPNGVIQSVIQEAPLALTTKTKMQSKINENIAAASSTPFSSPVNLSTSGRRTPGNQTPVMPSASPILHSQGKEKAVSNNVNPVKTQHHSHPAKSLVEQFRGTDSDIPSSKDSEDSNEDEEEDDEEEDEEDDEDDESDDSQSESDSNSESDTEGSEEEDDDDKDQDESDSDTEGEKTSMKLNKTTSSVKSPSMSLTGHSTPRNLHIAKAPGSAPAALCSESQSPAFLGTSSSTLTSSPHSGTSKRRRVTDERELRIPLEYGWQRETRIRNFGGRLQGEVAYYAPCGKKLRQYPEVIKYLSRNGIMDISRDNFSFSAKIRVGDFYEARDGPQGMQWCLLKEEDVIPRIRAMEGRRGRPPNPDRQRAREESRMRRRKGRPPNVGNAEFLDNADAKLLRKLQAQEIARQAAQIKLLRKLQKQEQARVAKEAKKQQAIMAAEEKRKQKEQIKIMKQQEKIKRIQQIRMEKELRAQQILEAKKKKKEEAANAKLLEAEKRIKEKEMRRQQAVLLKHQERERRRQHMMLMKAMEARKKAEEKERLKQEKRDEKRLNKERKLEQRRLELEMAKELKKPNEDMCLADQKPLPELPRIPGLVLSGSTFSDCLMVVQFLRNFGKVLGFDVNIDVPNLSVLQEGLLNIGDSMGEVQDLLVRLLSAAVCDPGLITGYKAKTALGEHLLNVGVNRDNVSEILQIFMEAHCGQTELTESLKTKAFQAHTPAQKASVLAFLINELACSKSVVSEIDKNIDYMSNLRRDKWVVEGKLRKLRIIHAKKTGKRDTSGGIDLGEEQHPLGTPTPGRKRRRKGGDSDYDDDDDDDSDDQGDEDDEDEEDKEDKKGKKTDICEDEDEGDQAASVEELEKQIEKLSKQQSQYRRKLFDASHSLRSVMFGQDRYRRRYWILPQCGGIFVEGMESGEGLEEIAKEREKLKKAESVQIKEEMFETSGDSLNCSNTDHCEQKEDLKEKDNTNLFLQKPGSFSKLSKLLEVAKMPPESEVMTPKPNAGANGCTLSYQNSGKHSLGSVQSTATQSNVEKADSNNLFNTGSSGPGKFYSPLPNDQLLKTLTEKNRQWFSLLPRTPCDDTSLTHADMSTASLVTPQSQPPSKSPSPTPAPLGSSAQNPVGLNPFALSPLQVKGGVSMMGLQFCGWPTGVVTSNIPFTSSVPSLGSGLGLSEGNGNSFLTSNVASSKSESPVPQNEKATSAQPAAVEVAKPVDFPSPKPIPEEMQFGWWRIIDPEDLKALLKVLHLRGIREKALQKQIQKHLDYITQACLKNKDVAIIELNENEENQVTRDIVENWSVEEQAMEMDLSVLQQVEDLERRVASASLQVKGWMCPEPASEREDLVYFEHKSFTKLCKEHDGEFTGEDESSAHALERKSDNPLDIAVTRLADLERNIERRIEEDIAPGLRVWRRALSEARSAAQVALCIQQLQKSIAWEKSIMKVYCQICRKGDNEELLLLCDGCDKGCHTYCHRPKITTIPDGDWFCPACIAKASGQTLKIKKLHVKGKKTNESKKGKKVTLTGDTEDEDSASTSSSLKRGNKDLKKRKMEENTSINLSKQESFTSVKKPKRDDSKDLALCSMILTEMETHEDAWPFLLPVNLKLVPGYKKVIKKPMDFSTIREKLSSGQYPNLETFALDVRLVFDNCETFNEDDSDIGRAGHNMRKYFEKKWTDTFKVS
Experiment: qHTS Assay for Inhibitors of BAZ2B; note: nearly all actives have a fitted effect of over 60% in size
Settings: AlphaScreen BAZ2B-H3K14Ac peptide displacement; series mostly up to 114 µM; activity change, negative = inhibition: at the top concentration
From the text: BAZ2B (bromodomain adjacent to zinc finger domain, 2B) belongs to a family of ubiquitously expressed bromodomain containing proteins, which biological function has not yet been elucidated. […] The interaction of BAZ2B with ISWI mediated by the BAZ1 motif has recently been described. […] The protocol is based on the AlphaScreen (PerkinElmer) displacement assay developed by NCGC [5], but uses the peptide ligand Biot-H3K14Ac, a high affinity binding partner for BAZ2B, in an AlphaScreen format. Although AlphaScreen has significant advantages with its utility in a variety of epigenetic target assays, the primary screening data provided in this deposition should be used with caution due to the prevalence of screening artifacts. The top compound concentration tested was 110uM in this assay, which increases number of actives and potential artifacts. An AlphaScreen counterscreen is highly recommended to be run against any putative actives to eliminate non-specific artifacts. Alternatively, one can use other AlphaScreen assays in PubChem to filter out promiscuous hits. Eberharter, A. et al. ACF1 improves the effectiveness of nucleosome mobilization by ISWI through PHD-histone contacts. The EMBO journal 23, 4029-4039. 2004. PMID: 15457208 [2] Jones, M.H. et al. A novel family of bromodomain genes. Genomics 63, 40-45. 2000. PMID: 10662543 [3] Yasgar, et al. Compound Management for Quantitative High-Throughput Screening. JALA. 2008 Apr;13(2):79-89. PMID: 18496600 [4] Inglese, et al. Quantitative high-throughput screening: a titration-based approach that efficiently identifies biological activities in large chemical libraries. Proc Natl Acad Sci. 1;103(31):11473-8. 2006. PMID: 16864780 [5] Quinn et al. A chemiluminescence-based method for identification of histone lysine methyltransferase inhibitors. Mol Biosyst 6(5): 782-8. 2010. PMID: 20567762 [6] Baell,Holloway. New substructure filters for removal of pan assay interference compounds (PAINS) from screening libraries and for their exclusion in bioassays. J Med Chem. 53(7):2719-40. 2010. PMID: 20131845 NIH Molecular Libraries Probe Production Network [MLPCN] NIH Chemical Genomics Center [NCGC] Structural Genomics Consortium (SGC) NIH Grant: 5U54 MH084681-02
To each well of a 1,536w plate, 2ul of BAZ2B protein (final 50nM) and 1ul biotinylated histone peptide acetylated at Lys14 [b-H3(5-23)K14Ac] (final 50nM) were added in 1x PBS buffer, pH 7.4, containing 0.01% Tween-20, using a nanoliter dispenser. Formation of a protein-peptide complex proceeded at room temperature for 30 min. A Kalypsys pin-tool was employed to transfer 23 nL of library compound solution in DMSO to each well. Following a 30 min incubation of the protein-peptide complex with compounds at room temperature, a mixture of 40 ug/mL each streptavidin-coated donor and nickel chelate acceptor AlphaScreen beads (final 10 ug/mL) were added in a 1ul dispense for a final volume of 4ul. A brief centrifugation followed (1000rpm, 1 min) and were then incubated protected from the light for 20 min at room temperature. Plates were read on an EnVision multilabel plate reader using the 1,536 plate HTS AlphaScreen aperture (excitation time 80 ms, measurement time 240 ms).
% is set by controls: 0 for no effect and ±100 for the full control effect; potency is the fitted concentration of half-maximal effect.

| SMILES | activity change, negative = inhibition | Potency |
| --- | --- | --- |
| Cn1c(=O)sc2cc(NS(=O)(=O)c3ccc(C(C)(C)C)cc3)ccc21 | -24% (inactive) |  |
| O=C(O)c1ccccc1N=N/C(=N/Nc1cc(S(=O)(=O)O)ccc1O)c1ccccc1 |  | 11.2 µM (active) |
| O=C1/C(=C\c2ccccc2Cl)SC(=S)N1CCC(=O)N1CCCc2ccccc21 | -33.1% (inactive) |  |
| CC(=O)NC(Cc1c[nH]c2ccccc12)C(=O)O (centres undefined) | -15.6% (inactive) |  |
| COc1ccc(-c2cc(C(=O)N(C)Cc3ccccc3)c3ccccc3n2)cc1 | -2.29% (inactive) |  |
| Cc1cccc(C2CC(=O)Oc3c2c(=O)n(C)c2ccccc32)c1 (centres undefined) | -12.8% (inactive) |  |
| Cc1ccc(CCNC(=O)c2ccc(CS(=O)(=O)Cc3cccc(C)c3)o2)cc1 | 7.63% (inactive) |  |
| COc1cc([N+](=O)[O-])ccc1NC(=O)CN1CCCC1 | -7.99% (inactive) |  |
| O=c1[nH]c(=S)[nH]c2[nH]c(=S)[nH]c12 |  | 28.2 µM (active) and 22.4 µM (active) |
| O=c1oc2c(CN3CCCCC3)c(O)ccc2c2c1CCCCC2 | -12.4% (inactive) |  |
| Cc1nn(C)c2c1c(C(F)(F)F)cc(=O)n2C(C)C(=O)NCc1ccc(Cl)cc1 (centres undefined) | -3.38% (inactive) |  |
| Cc1ccc2nc(N(CCN(C)C)C(=O)C3=COCCO3)sc2c1 | -2.02% (inactive) |  |
| Cc1cc(-c2ccc(C)c(S(=O)(=O)N3c4ccccc4CC3C)c2)on1 (centres undefined) | 12.6% (inactive) |  |
| Cc1cc(/C=N/Nc2ccc([N+](=O)[O-])cn2)c(C)n1-c1cccc(C(=O)O)c1 |  | 44.7 µM (active) |
| COc1ccc(Cc2nc3ccc(C(=O)NCc4ccc(OC)cc4OC)cc3o2)cc1 | -18.2% (inactive) |  |
| Cc1cn(C)c(CC(=O)NCc2ccccc2)c1C(=O)O | -14.6% (inactive) |  |
| Cc1cc2nc(-c3ccc(NC(=O)c4cccnc4)cc3)oc2cc1C | 11.6% (inactive) |  |
| O=C(NCc1ccccc1)c1ccc2c(c1)nc1n2CCCCC1 | 7.55% (inactive) |  |
| COc1ccccc1CNC(=O)CCCCn1c(=O)c2ccccc2n(CC(=O)Nc2cc(Cl)ccc2C)c1=O | 1.31% (inactive) |  |
| CCOC(=O)c1ccccc1NC(=O)CSc1nc2ccccc2c(=O)[nH]1 | -4.86% (inactive) |  |
| O=C(CCc1ccccc1)NCCc1cccs1 | 13.8% (inactive) |  |
| Cc1ccccc1CSc1nnc(-c2cccnc2)n1N | 1.75% (inactive) |  |

| SMILES | activity change, negative = inhibition | Potency |
| --- | --- | --- |
| c1ccc(-c2cc(-c3nnc4sc(-c5ccccn5)nn34)[nH]n2)cc1 | -21.7% (inactive) |  |
| N#Cc1ccc(CSc2ncccn2)cc1 | -21.7% (inactive) |  |
| Cc1csc(=NC(=O)c2ccccc2)n1CCO | 3.79% (inactive) |  |
| CC(=O)Nc1ccc(S(=O)(=O)Oc2ccc(/C=N/N=C3/NC(=O)C(CC(=O)O)S3)cc2)cc1 (centres undefined) |  | 50.1 µM (active) |
| Cc1cc2c(cc1S(=O)(=O)CCC(=O)Nc1ccc(OC(F)(F)F)cc1)OCC(=O)N2 | 1.13% (inactive) |  |
| CCC(C(=O)Nc1cccc(Cl)c1C)n1nc(-c2ccc(C)cc2)ccc1=O (centres undefined) | -22.7% (inactive) |  |
| CCCCN(CC)CCCNC(=O)c1nn(C)c2c1CS(=O)(=O)c1ccccc1-2 | -1.12% (inactive) |  |
| CCNS(=O)(=O)c1ccc(NC(=O)CSc2nc(-c3ccco3)cc(C(F)(F)F)n2)cc1 | -15.5% (inactive) |  |
| COc1ccc(CCNCc2c(C(=O)O)c(C)n(Cc3cccc(C)c3)c2C)cc1OC | -16.7% (inactive) |  |
| O=C(N/N=C/c1c[nH]c2ccccc12)c1cc2ccccc2o1 | -23.5% (inactive) |  |
| CC(=O)c1cc(-c2ccccc2)[nH]c1N1CCCC1 | -1.94% (inactive) |  |
| COc1ccccc1NC(=O)Cn1cnc2ccc(S(=O)(=O)N3CCC(C)CC3)cc2c1=O | -23.3% (inactive) |  |
| Clc1cccc(-c2nc3nc4ccccc4nc3n2Cc2ccco2)c1 | -8.99% (inactive) |  |
| Cn1c(COc2ccccc2C(C)(C)C)nc2ccccc21 | -4.66% (inactive) |  |
| CC1CCCN(c2nc3c(S(=O)(=O)c4ccc(C(C)C)cc4)nnn3c3ccsc23)C1 (centres undefined) | -0.48% (inactive) |  |
| O=C(COC(=O)c1ccc(F)cc1F)Nc1ncccn1 |  | 50.1 µM (active) |
| Fc1ccc(-n2ncc3c(Nc4ccc(Oc5ccccc5)cc4)ncnc32)cc1 | 2.34% (inactive) |  |
| O=C(Nc1ccccc1)c1ccco1 | 6.6% (inactive) |  |
| Cn1c(=O)c(=O)n(C)c2cc(NC(=O)c3ccccc3Br)ccc21 | 0.887% (inactive) |  |
| Oc1ccc(Br)cc1/C=N/Nc1ccccn1 |  | 31.6 µM (active) |
| CC(=O)c1cc(C#N)c(N2CCCCC2)nc1C |  | 56.2 µM (active) |
| COc1ccc(N2CCN(C(=O)c3c(C)oc4nc(C)nc(N5CCCC5)c34)CC2)cc1 | 4.5% [at 57.1 µM] (inactive) |  |

| SMILES | activity change, negative = inhibition | Potency |
| --- | --- | --- |
| CCOC(=O)c1c(NC(C)=O)c2c3c(sc2n1Cc1c(C)cc(C)cc1C)CCCC3 | 0.347% (inactive) |  |
| Cc1cccc(-n2ccnc2SCC(=O)Nc2cccc3ccccc23)c1C |  | 14.1 µM (active) |
| CCOC(=O)C1Sc2[nH]c(=O)sc2C(c2ccc(Cl)cc2)C1C(=O)OCC (centres undefined) |  | 50.1 µM (active) |
| COc1ccccc1Nc1nc(N)nc(N)c1S(=O)(=O)c1ccccc1 | -19.9% (inactive) |  |
| CCOc1ccccc1NC(=O)Cn1c2ncccc2c(=O)n1-c1ccc(C)c(C)c1 | 5.16% (inactive) |  |
| Cc1c(C)n(Cc2ccc(Cl)cc2)c2ccc(C(=O)NCCCN3CCOCC3)cc12 |  | 39.8 µM (active) |
| O=S(=O)(c1ccc(C2CCCCC2)cc1)N1CCN(c2ccc(Cl)c(Cl)c2)CC1 | -6.77% (inactive) |  |
| CCOc1cc(C)c(S(=O)(=O)NCc2ccccn2)cc1C | -7.56% (inactive) |  |
| CC1=CC(C)(C)Nc2ccc(OC(=O)CN3C(=O)C4CCCCC4C3=O)cc21 (centres undefined) |  | 56.2 µM (active) |
| Cc1ccc(/C=C2/SC(=S)N(CCC(=O)NCCCN3CCOCC3)C2=O)cc1 | -37.2% (inactive) |  |
| Cc1cc(Nc2ccc(C(=O)N3CCCCC3)cc2)c2cccc(C)c2n1 | 0.772% (inactive) |  |
| O=C(N/N=C/c1ccccn1)c1cccnc1 |  | 28.2 µM (active) |
| CCN1CCN(c2ncnc3c2cnn3-c2ccc(C)c(C)c2)CC1 | -2.62% (inactive) |  |
| Cc1cc(OCC(=O)NC2CCN(C)CC2)ccc1[N+](=O)[O-] | -3.49% (inactive) |  |
| COc1cccc(CNC(=O)c2ccc3c(c2)sc2nc(-c4cccc(OC)c4)cn23)c1 | 0.455% (inactive) |  |
| Cc1ccc(C)c(CNC(=O)c2cc3ccccn3n2)c1 | 0.834% (inactive) |  |
| CCn1c2ccccc2c2cc(NC(=O)COC(=O)c3ccccc3Br)ccc21 | -36.9% (inactive) |  |
| O=C1OC(c2ccc(Cl)cc2)=N/C1=C\c1cccnc1 | 2.81% [at 57.1 µM] (inactive) |  |
| Cc1nn(C(C)C(=O)Nc2ccc(C(C)C)cc2)c(=O)c2c1sc1ccccc12 (centres undefined) | 0.522% (inactive) |  |
| CC(C)(c1ccccc1)c1ccc(OCCN)cc1 | -0.871% (inactive) |  |
